High-throughput results (PubChem)
Rows were chosen to be rich in hits. Some 1.8% of all compounds tested hit in one or more screens of this group.
Sa RN4220 lethal: growth inhibition of S. aureus RN4220, primary screen, OD600; 16 h; inhibition, % (no concentration beside the values); 330,000 tested, 0.33% active; AID 1259311, 2017; in the data active means inhibition above about 85%;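 further: plate controls were untreated cells for no effect and reference antibiotic for full effect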
PrPC TRFRET: inhibitors of human cell surface prion protein PrPC, primary screen, cell-based, TR-FRET | Major prion protein (Homo sapiens), P04156 | TR-FRET read-out | inhibition, % at 13.8 µM | 370,000 tested, 0.43% active | AID 720596, 2013; in the data active means inhibition above about 24%; further: 0% = median of the test wells and 100% = reference compound wells
ugtP null kill: growth inhibition of ugtP-null S. aureus, primary screen, RN4220 ugtP deletion, OD600; AID 1259309, 2017; 330,000 tested, 0.54% active; 16 h; growth inhibition, % (concentration not given with the values); in the data active means growth inhibition above about 68%;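 further: plate controls were untreated wells for no effect and antibiotic for full effect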
VHR inh abs: VHR1 phosphatase inhibitors, primary screen, biochemical, absorbance, uHTS; Dual specificity protein phosphatase 3 (Homo sapiens), P51452; recombinant VHR phosphatase, pNPP absorbance; inhibition, % at 13.3 µM; 290,000 tested, 0.52% active; AID 1654, 2009; in the data active means inhibition above about 50%
Target sequence (P51452 whole entry, looked up): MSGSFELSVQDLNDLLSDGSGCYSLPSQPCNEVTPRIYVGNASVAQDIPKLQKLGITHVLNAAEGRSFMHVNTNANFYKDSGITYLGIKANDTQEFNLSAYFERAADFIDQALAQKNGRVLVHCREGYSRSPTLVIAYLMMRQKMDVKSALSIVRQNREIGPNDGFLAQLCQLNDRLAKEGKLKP
PfHsp40 rescue: rescue of yeast from PfHsp40 toxicity, primary screen, S. cerevisiae, ATP luminescence; growth rescue, % at 12.5 µM; S. cerevisiae expressing PfHsp40, growth rescue; 340,000 tested, 0.68% active; in the data active means growth rescue above about 28%, passing the limit was not always enough; inconclusive means no clear call, values can overlap the other calls;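 further: yeast W303a lacking pdr1 and pdr3 grown in galactose medium; growth measured after three days at 30 °C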
The depositor's hits bear a star; ? = inconclusive; nt = no result shown.

SMILES | Sa RN4220 lethal | PrPC TRFRET | ugtP null kill | VHR inh abs | PfHsp40 rescue
Cc1ccc(NC(=S)Nc2cccc3cnccc23)cc1C | -1.9 | -0.5 | -3.8 | 43.8 | 377.1*
O=S(=O)(c1cccc(Br)c1)N1CCN(c2ncnc3scc(-c4ccccc4)c23)CC1 | 97.6* | -5.5 | 99.1* | nt | 0.3
O=C(NCC1CCOCC1)c1cc(COc2cccc(C(F)(F)F)c2)on1 | 3.9 | 3.2 | -0.5 | -36.6 | 0.3
COc1cccc(C=NNc2nc(Nc3ccc([N+](=O)[O-])cc3)nc(N3CCCC3)n2)c1O | 1.8 | nt | -24.2 | nt | nt
COc1ccc(S(=O)(=O)N2CCC(C(=O)NCCC(=O)Nc3ccc(Cl)cc3)CC2)cc1 | 2.5 | -5.1 | -0.5 | 56.7* | 0.2
CC(C)(C)C1CCc2[nH]c3ccccc3c(=O)c2C1 (centres undefined) | 4.3 | 6.7 | 0.9 | 21.4 | 102.2*
CCC1=C2CCC3C(=O)N(CC(=O)OC)C(=O)C3C2[C@@]2(C)C(=NCC(=O)OC)OC(=O)N2C1=O (some centres undefined) | 5.6 | nt | 8.9 | nt | nt
COCCCNC(=S)NC1CC2CCC(C1)N2Cc1ccccc1 (centres undefined) | 7.4 | -10.9 | -1.6 | 21.7 | 34.8*
CCCCN(C)S(=O)(=O)c1cc(Br)cc2c1N(C(=O)C1CC1)CC2 | 9.0 | nt | -4.2 | -23.4 | 132.2*
O=C(CC1NS(=O)(=O)OC2CCCCC12)c1ccccc1 (centres undefined) | 0.8 | nt | 2.0 | nt | nt
CCn1c(SCC(=O)N2c3ccccc3CCc3ccccc32)nnc1-c1ccc(OC)cc1 | 2.1 | nt | 7.5 | 55.4* | -1.6
CCCCCCCCCC(=NO)c1ccccn1 | 53.6 | nt | 63.8 | nt | nt
Cc1cc(S(=O)(=O)c2ccc([N+](=O)[O-])cn2)ccc1Br | 25.8 | 3.4 | 40.2 | nt | 2.5
COC(=O)C1=C(c2ccc(-c3ccccc3)c(F)c2)CC2CCC1N2C(=O)NCCNC(C)=O (centres undefined) | 6.1 | nt | -14.2 | nt | nt
Cc1ccc(CS/C(Nc2ccccc2C)=C(\C#N)C(N)=O)c(C)c1 | 2.0 | 8.4 | 95.1* | 7.4 | 1.8
O=C(Nc1cccc(Cl)c1)c1cc(N=Nc2ccc([N+](=O)[O-])cc2Cl)ccc1O | 94.4* | -4.0 | 99.6* | 35.5 | -0.9
Cc1cc(C)cc(NC(=O)c2cc(C)nc3ccccc23)c1 | 1.6 | -4.8 | 0.9 | 58.7* | -1.1
Cc1cc(C)c(NC(=O)COC(=O)c2cccc3c2C(=O)c2ccccc2C3=O)c(C)c1 | 18.5 | -13.1 | 5.0 | -13.1 | 1.3
COc1ccc(N(C(=O)c2ccccc2C)S(=O)(=O)c2cccs2)cc1 | 3.2 | 10.7 | 83.9* | -4.1 | -0.5
N#CC(C#N)=C1C=CC=CN1/C(=C\c1ccco1)C(=O)c1ccc(Br)cc1 | 98.7* | 1.8 | 98.4* | -8.9 | 3.1
COc1cc2c(oc(=O)c3cc(C)cc(OC)c32)c2c(C3OC(C)C(O)C(C)(O)C3O)ccc(O)c12 (centres undefined) | nt | 11.6 | nt | nt | 1.2
O=C(CN1CCCc2ccccc21)N/N=C/c1c(O)ccc2ccccc12 | nt | 2.2 | nt | -1.0 | 179.2*
NC(=S)NN=C1CCOc2ccc(F)cc21 | 4.4 | nt | -1.4 | nt | nt
O=C(N/N=C/c1ccc(-c2cccc([N+](=O)[O-])c2)o1)c1ccc([N+](=O)[O-])cc1 | nt | -5.2 | nt | 14.7 | 146.3*
COC(=O)c1ccccc1NC(=O)C1CCCCC1C(=O)O (centres undefined) | 7.7 | -0.9 | 6.2 | -8.6 | 0.7
SMILES | Sa RN4220 lethal | PrPC TRFRET | ugtP null kill | VHR inh abs | PfHsp40 rescue
COc1cc(C=NNC(=O)c2ccncc2)ccc1OCCN1CCCCC1 | 2.6 | nt | 2.4 | nt | nt
Cc1cc(C(=O)NN=Cc2ccccc2Br)no1 | 26.8 | nt | -2.5 | nt | nt
O=C(NC(CO)(CO)CO)C1CCCN1S(=O)(=O)c1cccc2cccnc12 (centres undefined) | -4.1 | nt | -11.3 | nt | nt
O=C(CSc1ccc(-c2ccccn2)nn1)NC1CCCC1 | 4.1 | 3.1 | -2.9 | 21.7 | 221.5*
CCOC(=O)C1=C(C)OC(N)=C(C#N)C12C(=O)N(C)c1ccccc12 (centres undefined) | 90.5* | 1.0 | 74.1 | 15.2 | 0.3
CCC(C)NC(=O)N[C@@H](CCSC)C(=O)OC (some centres undefined) | 1.7 | -0.9 | -2.8 | 56.4* | -0.9
COC(=O)c1[nH]c2cccc(OC)c2c1NC(=O)CCN1CCSCC1 | 3.2 | -3.6 | 4.5 | 39.7 | -0.4
O=C(COc1ccccc1)NCC(=O)NN=Cc1ccc(Br)cc1 | -2.2 | nt | -0.2 | nt | nt
COC(=O)[C@@]12CCCN1C(c1ccc(-c3ccc(OC)cc3)c(OC)c1)C1C(=O)N(C)C(=O)C12 (some centres undefined) | 6.1 | nt | 14.0 | nt | nt
Cc1ccccc1CN1C(=O)CN(S(C)(=O)=O)CC1(C)C(=O)Nc1c(C)cccc1C (centres undefined) | nt | -6.7 | nt | nt | nt
O=C(O)c1ccc(CSc2nnc(-c3ccncc3)n2CC2CCCO2)cc1 (centres undefined) | -1.1 | 0.4 | -2.0 | 2.9 | -0.6
